Source: PubChem BioAssay (NCATS)
Records with an inconclusive call do not appear. Unmarked numbers belong to inactive results. Calls of active or inactive are those of the source. The call rests on the fitted dose curve; tested in HEK293 reporter line.

Experiment: qHTS for Inhibitors of the Functional Ribonucleoprotein Complex (vRNP) of Lassa (LASV) Arenavirus: LASV Primary Screen - GLuc reporter signal (AID 1347082); further: nearly all actives have a fitted effect of over 60% in size
Details: LASV minigenome vRNP, Gaussia luciferase reporter; series mostly up to 57.5 µM; activity change, negative = inhibition: at the top concentration
On the % scale 0 is the no-effect control and ±100 the full control effect; potency means the concentration at half of the fitted maximal effect.

Compound	activity change, negative = inhibition	Potency
C[C@]12O[C@H](C[C@@]1(O)C(=O)O)n1c3ccccc3c3c4c(c5c6ccccc6n2c5c31)CNC4=O	-19.8% [at 5.82 µM]	–
CC(C)=CCC/C(C)=C/CC/C(C)=C/CCC1(C)CCc2cc(O)ccc2O1 (stereo not drawn)	-2.69%	–
C=O	4.74% [at 115 µM]	–
CC(C)(O)c1cc2nc(-c3cnc(N)nc3)nc(N3CCOCC3)c2s1	–	385 nM (active)
O=C1C=CC[C@H](/C=C/C[C@@H](O)C[C@H](O)CCc2ccccc2)O1	-2.99%	–
O=C1CCCCCCCCCCCCCCO1	0.0649% [at 115 µM]	–
NC(=O)NCCCC(=O)O	11%	–
COc1cc2c(=O)c(-c3ccc(O)cc3)coc2cc1OC1OC(CO)C(O)C(O)C1O (stereo not drawn)	1.03%	–
CNc1nc(-c2ccc3c(N)n[nH]c3c2)cc(N2C[C@@H](C(=O)NC3CCCCC3)CC[C@@H]2C)n1	-30.5%	–
COC(=O)c1ccc(N2CC3CNC(=O)C2(C(=O)OC)N3C)cc1 (stereo not drawn)	4.52%	–
CCCC1CCC(=O)O1 (stereo not drawn)	3.5% [at 115 µM]	–
O=C(O)CCCCCCCCCC(=O)O	13.4% [at 115 µM]	–
Cn1cc(C=C2C(=O)Nc3cccnc32)c2ccccc21	-5.87%	–
CC1OC(Oc2ccc3ccc(=O)oc3c2-c2c(O)ccc3cc(Oc4ccc5ccc(=O)oc5c4)c(=O)oc23)C(O)C(O)C1O (stereo not drawn)	-0.552%	–
CCCCCCCCCCCCCCCCCC(=O)NCC(COP(=O)([O-])OCC[N+](C)(C)C)OCC (stereo not drawn)	18.7%	–
COc1ccc2c(c1)c(=O)cc(-c1ccccc1)n2C	0.214%	–
C[C@H]1CCC2[C@](C)(CO)[C@@H](O)CC[C@]2(C)[C@@]12CCC(CO)(CCO)O2 (stereo partly drawn)	4.97%	–
CCCCC[C@H](O)C=C[C@H]1[C@H](O)CC(=O)[C@H]1CCCCCCC(=O)O	24.9%	–
O=C(O)c1cccc(C(=O)O)n1	0.345% [at 115 µM]	–
CCN1C[C@]2(CO)CC[C@H](OC)[C@@]34C5C[C@H]6[C@H](OC)C5[C@](O)(C[C@H]6OC)[C@@](O)(C(OC)C23)[C@@H]14 (stereo partly drawn)	8.36%	–

Compound	activity change, negative = inhibition	Potency
C#C[C@]1(O)CC[C@H]2[C@@H]3CCC4=Cc5oncc5CC4(C)[C@H]3CCC21C (stereo partly drawn)	-4.04%	–
CCC(=O)OCC(=O)[C@@]1(OC(=O)CC)[C@@H](C)C[C@@H]2[C@H]3CCC4=CC(=O)C=C[C@]4(C)[C@@]3(F)[C@@H](O)C[C@@]21C	17.4%	–
C[C@@H](Cc1cc2c(c(C(N)=O)c1)N(CCCO)CC2)NCCOc1ccccc1OCC(F)(F)F	-14.6%	–
Cc1cc(O)c2c(c1O)C(=O)C(O)=C(O)C2=O	-18.4%	–
CC12CCC(=O)C=C1CCC1C2CCC2(C)C(C(=O)CO)CC(O)C12 (stereo not drawn)	2.14%	–
CCN1CCC(n2cc(CNc3cc(Cl)c4ncc(C#N)c(Nc5ccc(F)c(Cl)c5)c4c3)nn2)CC1	7.86%	–
CCC(C)c1nccnc1OC (stereo not drawn)	-36.5% [at 115 µM]	–
C[C@@H]1CC2OC(=O)[C@@]3(C)C(=O)CC[C@@](C)(C23)[C@@]1(O)CCc1ccoc1 (stereo partly drawn)	-6.5%	–
COC(=O)[C@@H]1CC2=CC(=O)CC[C@]2(C)[C@@]23O[C@@H]2C[C@@]2(C)[C@H](CC[C@@]24CCC(=O)O4)[C@@H]13	-1.28%	–
CNC(=O)c1nn(C)c2c1C(C)(C)Cc1cnc(Nc3ccc(N4CCN(C)CC4)cc3)nc1-2	–	3430 nM (active)
C=C1C[C@H](O)[C@@H]2[C@H](OC(=O)[C@H]2C)[C@H]2[C@H](C)[C@@H](O)C[C@@H]12	-8.47%	–
CC1(C)CCC[C@]2(C)[C@H]3CCO[C@]3(C)CC[C@@H]12	-1.66% [at 115 µM]	–
O=c1c(O)c(-c2ccc(O[C@@H]3O[C@H](CO)[C@@H](O)[C@H](O)[C@H]3O)c(O)c2)oc2cc(O)cc(O)c12	0.0351%	–
CC1=CCC2C(C1)C2(C)C (stereo not drawn)	-33.3% [at 115 µM]	–
O=C(O)c1ccco1	-5.89% [at 115 µM]	–
CCCCCCCCCCCCCCCCCCCCCCCCCCCCCC	-1.22%	–
CCCCc1nc2ccccc2[nH]1	-4.21%	–
CC/C=C\CCCCCO	1.41%	–
Cc1nc2n(c(=O)c1CCN1CCC(c3noc4cc(F)ccc34)CC1)CCCC2O (stereo not drawn)	1.7%	–

Experiment: qHTS for Inhibitors of the Functional Ribonucleoprotein Complex (vRNP) of Lassa (LASV) Arenavirus: Viability assay - alamar blue signal for LASV Primary Screen (AID 1347083); further: nearly all actives have a fitted effect of over 80% in size
Details: cell viability, alamar blue fluorescence (LASV minigenome counter-screen); series mostly up to 57.5 µM; activity change, negative = reduced viability: at the top concentration

Compound	activity change, negative = reduced viability	Potency
C[C@]12O[C@H](C[C@@]1(O)C(=O)O)n1c3ccccc3c3c4c(c5c6ccccc6n2c5c31)CNC4=O	-37.8% [at 5.82 µM]	–
CC(C)=CCC/C(C)=C/CC/C(C)=C/CCC1(C)CCc2cc(O)ccc2O1 (stereo not drawn)	13.1%	–
C=O	-0.529% [at 115 µM]	–
CC(C)(O)c1cc2nc(-c3cnc(N)nc3)nc(N3CCOCC3)c2s1	–	193 nM (active)
O=C1C=CC[C@H](/C=C/C[C@@H](O)C[C@H](O)CCc2ccccc2)O1	-0.986%	–
O=C1CCCCCCCCCCCCCCO1	11.4% [at 115 µM]	–
NC(=O)NCCCC(=O)O	8.61%	–
COc1cc2c(=O)c(-c3ccc(O)cc3)coc2cc1OC1OC(CO)C(O)C(O)C1O (stereo not drawn)	-1.93%	–
CNc1nc(-c2ccc3c(N)n[nH]c3c2)cc(N2C[C@@H](C(=O)NC3CCCCC3)CC[C@@H]2C)n1	–	24300 nM (active)
COC(=O)c1ccc(N2CC3CNC(=O)C2(C(=O)OC)N3C)cc1 (stereo not drawn)	16.3%	–
CCCC1CCC(=O)O1 (stereo not drawn)	6.95% [at 115 µM]	–
O=C(O)CCCCCCCCCC(=O)O	22.1% [at 115 µM]	–
Cn1cc(C=C2C(=O)Nc3cccnc32)c2ccccc21	-33.6%	–
CC1OC(Oc2ccc3ccc(=O)oc3c2-c2c(O)ccc3cc(Oc4ccc5ccc(=O)oc5c4)c(=O)oc23)C(O)C(O)C1O (stereo not drawn)	8.43%	–
CCCCCCCCCCCCCCCCCC(=O)NCC(COP(=O)([O-])OCC[N+](C)(C)C)OCC (stereo not drawn)	-19%	–
COc1ccc2c(c1)c(=O)cc(-c1ccccc1)n2C	-5.31%	–
C[C@H]1CCC2[C@](C)(CO)[C@@H](O)CC[C@]2(C)[C@@]12CCC(CO)(CCO)O2 (stereo partly drawn)	-1.2%	–
CCCCC[C@H](O)C=C[C@H]1[C@H](O)CC(=O)[C@H]1CCCCCCC(=O)O	-23.6%	–
O=C(O)c1cccc(C(=O)O)n1	14.8% [at 115 µM]	–
CCN1C[C@]2(CO)CC[C@H](OC)[C@@]34C5C[C@H]6[C@H](OC)C5[C@](O)(C[C@H]6OC)[C@@](O)(C(OC)C23)[C@@H]14 (stereo partly drawn)	5.86%	–

Compound	activity change, negative = reduced viability	Potency
C#C[C@]1(O)CC[C@H]2[C@@H]3CCC4=Cc5oncc5CC4(C)[C@H]3CCC21C (stereo partly drawn)	-18.2%	–
CCC(=O)OCC(=O)[C@@]1(OC(=O)CC)[C@@H](C)C[C@@H]2[C@H]3CCC4=CC(=O)C=C[C@]4(C)[C@@]3(F)[C@@H](O)C[C@@]21C	-4.65%	–
C[C@@H](Cc1cc2c(c(C(N)=O)c1)N(CCCO)CC2)NCCOc1ccccc1OCC(F)(F)F	4.55%	–
Cc1cc(O)c2c(c1O)C(=O)C(O)=C(O)C2=O	-3.98%	–
CC12CCC(=O)C=C1CCC1C2CCC2(C)C(C(=O)CO)CC(O)C12 (stereo not drawn)	-8.82%	–
CCN1CCC(n2cc(CNc3cc(Cl)c4ncc(C#N)c(Nc5ccc(F)c(Cl)c5)c4c3)nn2)CC1	-2.77%	–
CCC(C)c1nccnc1OC (stereo not drawn)	8.24% [at 115 µM]	–
C[C@@H]1CC2OC(=O)[C@@]3(C)C(=O)CC[C@@](C)(C23)[C@@]1(O)CCc1ccoc1 (stereo partly drawn)	6.89%	–
COC(=O)[C@@H]1CC2=CC(=O)CC[C@]2(C)[C@@]23O[C@@H]2C[C@@]2(C)[C@H](CC[C@@]24CCC(=O)O4)[C@@H]13	-2.45%	–
CNC(=O)c1nn(C)c2c1C(C)(C)Cc1cnc(Nc3ccc(N4CCN(C)CC4)cc3)nc1-2	–	1090 nM (active)
C=C1C[C@H](O)[C@@H]2[C@H](OC(=O)[C@H]2C)[C@H]2[C@H](C)[C@@H](O)C[C@@H]12	13%	–
CC1(C)CCC[C@]2(C)[C@H]3CCO[C@]3(C)CC[C@@H]12	-0.0097% [at 115 µM]	–
O=c1c(O)c(-c2ccc(O[C@@H]3O[C@H](CO)[C@@H](O)[C@H](O)[C@H]3O)c(O)c2)oc2cc(O)cc(O)c12	0.204%	–
CC1=CCC2C(C1)C2(C)C (stereo not drawn)	8.87% [at 115 µM]	–
O=C(O)c1ccco1	17.7% [at 115 µM]	–
CCCCCCCCCCCCCCCCCCCCCCCCCCCCCC	-1.81%	–
CCCCc1nc2ccccc2[nH]1	-9.51%	–
CC/C=C\CCCCCO	2.49%	–
Cc1nc2n(c(=O)c1CCN1CCC(c3noc4cc(F)ccc34)CC1)CCCC2O (stereo not drawn)	27.2%	–
